The values that follow come from the supplement of paper PMC11628255, “Interference of metal ions on the bioluminescent signal of firefly, Renilla, and NanoLuc luciferases in high-throughput screening assays” (Frontiers in Chemistry, 2024).

± gives the standard deviation of the averaged measurements.

This test has as its system NanoLuc luciferase (NLuc). Description: residual bioluminescent signal relative to negative control without GSH; higher = less interference (more residual luciferase signal). The following applies: screening conditions buffer. As for the experimental part:
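Selected metal salts at 3-4 concentrations tested on purified FLuc, NLuc or RLuc in screening buffer with 0, 0.2 or 2 mM glutathione added; 10 min enzyme pre-incubation at RT, luminescence 10 min after substrate. Signal normalised to negative control without GSH (% N_VALUE); triplicate wells.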

Where [1] appears, read: metal salt concentration 1 mM, glutathione 0 mM.
The mark [2] stands for this setting: metal salt concentration 1 mM, glutathione 0.2 mM.
Where [3] appears, read: metal salt concentration 1 mM, glutathione 2 mM.

Consider `[Cl][Fe]([Cl])[Cl]` [iron(III) chloride], for which the residual bioluminescent signal was 95.59 ± 0.8% (metal salt concentration 0.01 mM, glutathione 0 mM); 101 ± 6.7% (metal salt concentration 0.01 mM, glutathione 0.2 mM); 82.7 ± 2.5% (metal salt concentration 0.01 mM, glutathione 2 mM); 60.2 ± 3.4% (metal salt concentration 0.816 mM, glutathione 0 mM); 69.1 ± 0.65% (metal salt concentration 0.816 mM, glutathione 0.2 mM); 28.9 ± 1.5% (metal salt concentration 0.816 mM, glutathione 2 mM). Besides, the residual bioluminescent signal is, setting by setting: under setting [1], 54.3 ± 4.4%; under setting [2], 55.5 ± 7.2%; under setting [3], 44.4 ± 35%; (metal salt concentration 2.5 mM, glutathione 0 mM) 4.41 ± 1.8%; (metal salt concentration 2.5 mM, glutathione 0.2 mM) 7.61 ± 0.73%; (metal salt concentration 2.5 mM, glutathione 2 mM) 1.69 ± 0.99%.
Regarding `[Cl][Fe][Cl]` [iron(II) chloride], the residual bioluminescent signal (metal salt concentration 0.05 mM, glutathione 0 mM) was found to be 94.3 ± 1.3%; the residual bioluminescent signal (metal salt concentration 0.05 mM, glutathione 0.2 mM) was determined as 100 ± 3.5%; the residual bioluminescent signal (metal salt concentration 0.05 mM, glutathione 2 mM) stood at 82.2 ± 1.7%; the residual bioluminescent signal (metal salt concentration 0.88 mM, glutathione 0 mM) is 47.8 ± 5.5%; the residual bioluminescent signal (metal salt concentration 0.88 mM, glutathione 0.2 mM) is 49.4 ± 1.8%; the residual bioluminescent signal (metal salt concentration 0.88 mM, glutathione 2 mM) was found to be 34.8 ± 2.7%. Moreover, the residual bioluminescent signal is, setting by setting: under setting [1], 38.2 ± 3.3%; under setting [2], 47.6 ± 1.5%; under setting [3], 30.5 ± 2.4%; (metal salt concentration 5 mM, glutathione 0 mM) 1.69 ± 0.79%; (metal salt concentration 5 mM, glutathione 0.2 mM) 2.48 ± 0.68%; (metal salt concentration 5 mM, glutathione 2 mM) 7.22 ± 0.76%.
